# Compounds without any hit were thinned out: in the full panel of roughly 83,000, 20% have a hit.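 Percent growth is the endpoint: 0 to 100 indicates growth inhibition (40 means 60% inhibition), 0 means no net growth, and negative values indicate cell death.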 A number with no mark means an inactive call. The source made the active and inactive calls. Rule for the calls: active = growth percent below 10; inactive = the rest.
# Columns and labels:
# Assay in all cases: NCI-60 one-dose screen, 48 h (100 = growth as untreated, 0 = no growth, -100 = all killed)
# Conditions in all cases: 10 µM unless noted
# DU-145 prostate = system: DU-145 prostate
# K-562 leukemia = system: K-562 leukemia
# MALME-3M melanoma = system: MALME-3M melanoma
# MDA-MB-231 breast = system: MDA-MB-231 breast
# RXF 393 renal = system: RXF 393 renal
# SF-268 CNS = system: SF-268 CNS
# SF-295 CNS = system: SF-295 CNS
# UACC-257 melanoma = system: UACC-257 melanoma
# M14 melanoma = system: M14 melanoma
# HCT-15 colon = system: HCT-15 colon
# HT29 colon = system: HT29 colon
# SNB-75 CNS = system: SNB-75 CNS
# SNB-19 CNS = system: SNB-19 CNS
# U251 CNS = system: U251 CNS
# PC-3 prostate = system: PC-3 prostate
# SK-MEL-5 melanoma = system: SK-MEL-5 melanoma
# UACC-62 melanoma = system: UACC-62 melanoma
# LOX IMVI melanoma = system: LOX IMVI melanoma
# SK-MEL-28 melanoma = system: SK-MEL-28 melanoma
Compound,growth (DU-145 prostate),growth (K-562 leukemia),growth (MALME-3M melanoma),growth (MDA-MB-231 breast),growth (RXF 393 renal),growth (SF-268 CNS),growth (SF-295 CNS),growth (UACC-257 melanoma),growth (M14 melanoma),growth (HCT-15 colon),growth (HT29 colon),growth (SNB-75 CNS),growth (SNB-19 CNS),growth (U251 CNS),growth (PC-3 prostate),growth (SK-MEL-5 melanoma),growth (UACC-62 melanoma),growth (LOX IMVI melanoma),growth (SK-MEL-28 melanoma)
O=C1c2cc3c(cc2-c2c1c1cc(Cl)c(Cl)cc1c(=O)n2CCCn1ccnc1)OCO3,8.73% (active),16.3%,23.2%,41.4%,3.03% (active),17.7%,-17.4% (active),-17.1% (active),-11.1% (active),13%,-8.33% (active),9.95% (active),13.4%,-9.41% (active),25.3%,-9.98% (active),-38.1% (active),-53.6% (active),44.3%
CC/C(Cc1ccccc1)=C(\c1ccc(OCCN2CCCC2)cc1)c1ccc(OC(C)=O)cc1,95.6%,3.2% (active),94.7%,99.6%,65%,76%,99.6%,93.9%,75.1%,60.5%,24.4%,57.8%,105%,57.2%,79.5%,69.6%,43.9%,48.2%,21%
NC(N)=Nc1ccc(S(=O)(=O)O)cc1,131%,92.2%,103%,93.6%,136%,110%,117%,99.1%,110%,102%,111%,88.7%,90%,111%,99.1%,101%,86.9%,96.5%,103%
COc1ccc(/C(=C/c2ccc3ccccc3c2)c2nn[nH]n2)cc1OC,20.9%,17.8%,49.1%,44.8%,-13.3% (active),53.3%,4.59% (active),66.3%,10.9%,31.1%,5.54% (active),-7.45% (active),51.1%,14.3%,18.6%,23.5%,21.5%,–,56.6%
Clc1cccc(Nc2nc(Nc3cnc4ccccc4c3)c3[nH]cnc3n2)c1,82.6%,81.5%,116%,47.7%,69.7%,82.4%,94.6%,81.7%,88%,94.4%,79%,52.4%,80.6%,76.4%,49.2%,53%,47.9%,77.4%,86.4%
C=C1CCC2C3(C)COC(c4ccccc4Br)OC3CCC2(C)C1C/C=C1/C(=O)OCC1OC(C)=O (stereo unspecified),21.4%,-43% (active),-44.6% (active),-37.1% (active),-57.2% (active),-13.4% (active),27.6%,-41.6% (active),-36.7% (active),-36.2% (active),-46.2% (active),-25.3% (active),102%,-95.9% (active),-17.1% (active),-57.1% (active),-18.4% (active),-92% (active),-52.9% (active)
CC1=C(NCCN2CCCC2)C(=O)c2c(OCc3ccc(C(F)(F)F)cc3)cccc2C1=O,92.1%,-14.8% (active),104%,81.4%,88.5%,77.1%,76.7%,65.1%,-82.2% (active),70.9%,42.4%,82.1%,95.3%,69.9%,47.4%,85.2%,99.9%,68.4%,54.6%
Nc1ccc2c(c1)C(=O)NC2=O,110%,100%,90.5%,101%,115%,92.5%,101%,98.6%,99.4%,98.5%,90.7%,75.8%,93.5%,96%,121%,105%,89.7%,97.8%,99.8%
O=C(CN1CCN(c2cc3c(cc2F)c(=O)c(C(=O)O)cn3C2CC2)CC1)Nc1nc(-c2ccccc2)cs1,79.7%,64.5%,89.8%,95.5%,78.2%,83.9%,69.9%,65.2%,76%,82.4%,72.7%,69.6%,86.8%,43.8%,64.7%,78.9%,78.8%,36.5%,87.5%
COc1ccc(-c2c(C)noc2-c2ccc(O)cc2O)cc1,64.4%,39.6%,103%,108%,90.7%,82%,97.6%,111%,103%,68.8%,102%,90.9%,104%,93.8%,71.8%,80.4%,90.7%,–,105%
CNc1nc(C)c(-c2nc(Nc3cccc(S(N)(=O)=O)c3)ncc2F)s1,10.9%,4.89% (active),-31.4% (active),3.09% (active),-50% (active),-12.7% (active),6.78% (active),-16.4% (active),-3.19% (active),1.76% (active),0.997% (active),-19.2% (active),7.87% (active),4.31% (active),11.7%,-23.3% (active),-48.6% (active),0.394% (active),-38% (active)
COc1ccc2nc3cc(Cl)ccc3c(NCCNCC(O)CO)c2c1 (stereo unspecified),31.6%,10.8%,28.7%,20%,9.56% (active),28.8%,45.6%,32.5%,28%,73.4%,6.37% (active),42.1%,35.7%,17.3%,21.4%,35.3%,11%,-55.2% (active),30.8%
C[C@@H]1CCC2=C(CCC[C@]2(C)C(=O)O)[C@@]1(C)CCc1ccoc1,108%,116%,110%,90%,105%,95.1%,102%,82.9%,103%,102%,86.9%,95.7%,92.9%,85.4%,87.4%,95.4%,85.3%,98.4%,115%
CCCCCCCCCCCCCC(=O)C(C)N (stereo unspecified),7.93% (active),-44.3% (active),77.8%,-54.1% (active),28%,37.7%,56.3%,91.6%,63.7%,3.51% (active),13.8%,34.1%,77.5%,18.2%,3.08% (active),90.3%,-71.1% (active),-79.6% (active),73.9%
O=c1[nH]c(-c2ccccn2)nc2sc3c(c12)CCCCC3,48.8%,21.4%,75.3%,52.4%,70.4%,47.6%,33.1%,73.4%,43.3%,34.3%,36.9%,80.9%,46.1%,17.1%,44.2%,44.5%,20.2%,8.61% (active),45.2%
CCOC(=O)c1c2c(n3ccc(NC(=O)CCN4CCCCC4)cc13)C(=O)c1ncccc1C2=O,-93.9% (active),-48.2% (active),-71.7% (active),-72.9% (active),41.4%,36.6%,35.3%,21.2%,-77.9% (active),-62.9% (active),-61.5% (active),23.9%,-42.7% (active),-86.3% (active),47.3%,-83.6% (active),-50.6% (active),-63.9% (active),-64.7% (active)
O=C(Nc1ccc(Nc2cc(Nc3ccccc3)ncn2)cc1)Nc1cc(C(F)(F)F)ccc1F,65.7%,56.1%,85.9%,56.9%,61.2%,94.6%,84.2%,73.6%,57.4%,70.9%,58.4%,57.1%,87.4%,64.2%,55.8%,82%,65.8%,63.6%,71.9%

# Source: PubChem BioAssay (NCI)
